Results filed as inconclusive are left out. A call without a number means that no potency is given here. Calls of active or inactive are those of the source. The call rests on the fitted dose curve; in most records, active means well fitted inhibition curve with a large enough effect; inconclusive means small, poorly fitted or top-dose-only effect; inactive means flat fitted curve, though single readings scatter. Starred links: 1 amine or outer side, 2 acyl side, 3 side chain; linkers in the order of their positions; H or OH if unused. Positions of bridges follow the written chain, without caps; N, C: chain ends. Non-standard residues stand in square brackets, D forms with d. Residues, ends and D or L forms follow the SMILES beside them. ξ: configuration not given here. *: point of attachment. X3 = C[C@@H](Oc1ccc([C@H](N[*:1])C(=O)[*:2])cc1)[C@]1(/C=C\C(=O)[*:3])CO1; d(aIle) = CC[C@H](C)[C@@H](N)C(=O)O; X2 = CC(C)[C@@H](O)C(C)C(=O)*; ξNMeF = CNC(Cc1ccccc1)C(=O)O; ξT = CC(O)C(N)C(=O)O; ξS = NC(CO)C(=O)O
system: NAD(P)H diaphorase (Clostridium kluyveri); assay: Diaphorse counterscreen qHTS: Assay Interference Panel against the NCATS CANVASS Library (AID 1347362); details: Diaphorase enzyme, resazurin to resorufin fluorescence; series mostly up to 57.5 µM
Description: Natural products and their derivatives continue to be wellsprings of nascent therapeutic potential. However, many laboratories have limited resources for biological evaluation, leaving their previously isolated or synthesized compounds largely or completely untested. To address this issue, the Canvass library of natural products was assembled (https://tripod.nih.gov/canvass), in collaboration with academic and industry researchers, for quantitative high-throughput screening (qHTS) across a diverse set of cell-based and biochemical assays. The pure (>85% purity by liquid chromatography/mass spectrometry [LC/MS]) Canvass library of 346 natural products were submitted by 45 academic laboratories and companies around the world. We collected pure natural products to circumvent deconvolution and structure elucidation due to time and resource limitations. The library was formatted into 1536-well plates and evaluated in 50 qHTS (in an 11-pnt concentration series) bioassays with broad scope of disease-relevant mechanisms. The resulting data set from 50 different assays was then systematically analyzed to identify overall trends and specific natural products with interesting biological activities. Reported herein are the results of each individual qHTS and their corresponding assay protocol. This assay determines potential interactions with a common fluorescent coupling enzyme, NAD(P)H-Diaphorase, to identify possible false positives in future assays. The assay measures the conversion of resazurin to fluorescent resorufin, to identify compounds that inhibit the activity of diaphorase. National Center for Advancing Translational Sciences (NCATS), Rockville, MD National Institute of Health (NIH), Bethesda, Maryland
Assay Interference counterscreen protocol 1. In a 1536 well, black solid bottom, medium binding plates (Corning 7494), 3 uL of diaphorase from Clostridium kluyveri in PBS + 0.01% Tween-20 was dispensed into columns 2 to 48, rows 1 to 32 using the Bioraptr dispenser. PBS-T solution was dispensed in column 1, rows 1 to 32 for control purposes. 2. Compounds were pin transferred (~23 nL volume) via Wako Pin-tool (Wako Automation, Richmond VA) equipped with a 1536 pin head. The assay plates were treated with compounds in a concentration series with a final concentration range of 0.2 nM to 128 uM. 3. PTC was used as a control (25 uM, n = 32, column 2, row 1-32) at a final concentration of 114.5 nM and was pin transferred via Wako Pin-tool equipped with a 1536 pin head. 4. The assay plates were incubated in the dark for 15 minutes at room temperature. 5. One microliter of 4x detection reagent (40 uM Resazurin + 40 uM NADH in PBS-T) was then added to the assay plates (column 1-48, rows 1-32) for a final assay volume of 4 uL. 6. The assay plates were further incubated in the dark for 5 minutes at room temperature. 7. Fluorescence signal was acquired via the ViewLux plate reader (PerkinElmer) using an excitation filter 525/20, emission filter 598/25; 1000 light energy, 2 second exposure, 2x binning settings.
Potency means the concentration at half of the fitted maximal effect.

Row | SMILES | Potency
1 | CCCC[C@@H]1CC[C@H]2CCCC(CCCO)N12 (stereo not given in full) | inactive
2 | C/C=C1/CN2CC[C@@]34c5ccccc5N(C)[C@@H]3[C@@H]2C[C@@H]1[C@H]4C(=O)OC | inactive
3 | C=C[C@H]1CN2CCc3c([nH]c4cccc(OC)c34)[C@@H]2C[C@@H]1/C(=C\OC)C(=O)OC | inactive
4 | C[N+](C)(C)CCc1c[nH]c2ccccc12 | inactive
5 | C/C=C1/CN2CC[C@]34C(=C(C(=O)OC)[C@H]1C[C@H]23)Nc1ccccc14 | inactive
6 | C[C@]12CC(O)C3[C@@H](CC[C@@H]4C[C@@H](O)CC[C@]34CO)[C@@]1(O)CC[C@@H]2C1=CC(=O)OC1 (stereo not given in full) | inactive
7 | CC[C@H]1CN2CCc3c([nH]c4cccc(OC)c34)[C@@H]2C[C@@H]1/C(=C\OC)C(=O)OC | inactive
8 | CC[C@@H]1CN2CCC3(Nc4cccc(OC)c4C3=O)[C@@H]2C[C@@H]1/C(=C\OC)C(=O)OC (stereo not given in full) | inactive
9 | CO[C@H]1[C@H](O[C@H]2CC[C@]3(C=O)[C@H]4CC[C@]5(C)[C@@H](C6=CC(=O)OC6)CC[C@]5(O)[C@@H]4CC[C@]3(O)C2)O[C@H](C)[C@H](O)[C@@H]1OC | inactive
10 | C=C[C@]12C=CCN3CC[C@@]4(c5ccccc5NC(=O)[C@@H]4C1)[C@@H]32 | inactive
11 | CC[C@@H]1CN2CCc3c([nH]c4cccc(OC)c34)[C@@H]2C[C@@H]1/C(=C\OC)C(=O)OC | inactive
12 | CO[C@@H](/C=C/CC/C=C/C(=O)O)[C@@H](O)[C@H](C)/C=C(\C)[C@H](O)[C@H](C)C(=O)CCCC1CC(=O)NC(=O)C1 | inactive
13 | CC[C@H](C)[C@H]1NC(=O)[C@@H](NC(=O)C(C)[C@H](O)C(C)C)[C@@H](C)OC(=O)C2COC(=O)CNC(=O)/C=C\[C@]3(CO3)[C@@H](C)Oc3ccc(cc3)[C@H](NC1=O)C(=O)N(C)C(Cc1ccccc1)C(=O)NC(C(C)O)C(=O)N2 (stereo not given in full) (X2-T[d(aIle)][X3][ξNMeF][ξT][ξS]; ester 1-C; linker 3-6 via G) | inactive
14 | CO[C@H]([C@@H](C)[C@H]1O[C@]1(C)C[C@H](C)/C=C/C=C(\C)[C@H]1O[C@@H](CC(=O)O)CC[C@@H]1C)[C@@H](C)O | inactive
15 | CO[C@H]1C[C@H](O[C@H]2[C@@H](O)C[C@H](O[C@H]3CC[C@]4(C=O)[C@H]5CC[C@]6(C)C(C7=CC(=O)OC7)CC[C@]6(O)[C@@H]5CC[C@]4(O)C3)O[C@@H]2C)O[C@H](C)[C@H]1O[C@H]1C[C@@H](OC)[C@@H](O[C@@H]2O[C@H](CO)[C@@H](O)[C@H](O)[C@H]2O)[C@@H](C)O1 (stereo not given in full) | inactive
16 | C/C=C(\C)C(=O)O[C@@H]1[C@@H](O)[C@@H]2O[C@H]3[C@H](O[C@@H](CCCCC)CCCCCCC(=O)CCC(=O)OC[C@@H](O2)[C@H]1OC(=O)/C=C/c1ccccc1)O[C@H](C)[C@H](OC(C)=O)[C@@H]3O | inactive
17 | C=CC(C)(C)[C@@]12C[C@H]3C(=O)N/C(=C/c4cnc[nH]4)C(=O)N3[C@@H]1Nc1ccccc12 | inactive
18 | C1=C2CCCN[C@H]2C2CC1[C@H]1CCCCN1C2 (stereo not given in full) | inactive
19 | C/C=C/[C@@H]1[C@H]2C[C@@H](C)CC[C@@H]2C(C)=C[C@H]1C(=O)c1c(O)c(-c2ccc(O)cc2)c[nH]c1=O | inactive
20 | C[C@]12CC(O)C3[C@@H](CCC4C[C@@H](O)CC[C@@]43CO)[C@@]1(O)CC[C@@H]2C1=CC(=O)OC1 (stereo not given in full) | inactive
21 | c1ccc2nc3c(cc2c1)[nH]c1ccccc13 | inactive
22 | C=CC(C)(C)[C@@]12C[C@H]3C(=O)N/C(=C\c4cnc[nH]4)C(=O)N3[C@@H]1Nc1ccccc12 | inactive
23 | CC[C@]12C=CCN3CC[C@]4(C(=C(C(=O)OC)C1)Nc1ccccc14)[C@@H]32 | inactive
24 | C/C=C1/CN2C3CC1C1=CCC(=O)N4c5ccccc5[C@@]3(C[C@@H]2C2=C[C@H]3C5CC6N(CC[C@@]67c6ccccc6N(C2=O)[C@@H]37)C/C5=C/C)[C@H]14 (stereo not given in full) | inactive
25 | C[C@]12CCC3[C@@H](CC[C@@H]4C[C@@H](O)CC[C@]34CO)[C@@]1(O)CC[C@@H]2C1=CC(=O)OC1 (stereo not given in full) | inactive
26 | CCC(=O)N[C@@H](C[C@H](C)C(Cl)(Cl)Cl)C(=O)N1C(=O)C=C(OC)[C@@H]1C[C@H](C)C(Cl)Cl | inactive
27 | O[C@H]1C=C[C@@]23CCN(Cc4cc5c(cc42)OCO5)[C@@H]3C1 | inactive
28 | CCCCC1CC[C@H]2CCCC(CCC)N12 (stereo not given in full) | inactive
29 | CCCC[C@@H](C)/C=C1/CN2CCC[C@H]2[C@@](C)(O)[C@@H]1O | inactive
30 | COC1=C(C2=C(OC)C(=O)c3cc4c(c(O)c3C2=O)C(=O)O[C@H](C)C4)C(=O)c2c(cc3c(c2O)C(=O)O[C@H](C)C3)C1=O | 1450 nM (active)
